Laboratory results: PubChem BioAssay AID1159580 (chemical genetic matrix, 2015)
“And” between values parts separate entries of the source, which are not always exact repeats. Equal entries are not always repeated. The campaign covered roughly 5,500 compounds. About 2,000 (36%) were called active. Roughly 18% stayed inconclusive and do not appear here. Cut-off read from the data, not from the text of the source: active = normalized growth mostly below about 0.91 (no sharp cut-off); inconclusive = no clear call, values can overlap the other calls; inactive = mostly above about 0.92. This is one part of the list. Where a structure was tested more than once in an assay, its records may differ in their call.

Experiment: chemical genetic growth profiling, strain panel (AID 1159580);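 note: tested at 20 µM; growth read once vehicle control cultures reached saturation at 30 °C; 1 = growth at the plate median or of vehicle wells; lower values mean less growth of the strain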
Conditions: growth OD

Measured: normalized growth

Fc1ccc(C(c2ccc(F)cc2)N2CCN(C/C=C/c3ccccc3)CC2)cc1
0.959 (inactive) and 0.788 (active): S. cerevisiae deletion strains, locus YNL153C, strain GIM3, stronger effect = lower value
inactive: S. cerevisiae deletion strains, locus YJR075W, strain HOC1, stronger effect = lower value 0.952 | S. cerevisiae deletion strains, locus YKL009W, strain mrt4, stronger effect = lower value 0.965 | S. cerevisiae deletion strains, locus YKL068W, stronger effect = lower value 0.982 | S. cerevisiae deletion strains, locus YKL085W, strain MDH1 (second series), stronger effect = lower value 0.974 | S. cerevisiae deletion strains, locus YKL085W, strain MDH1, stronger effect = lower value 0.974 | S. cerevisiae deletion strains, locus YKL190W, strain CNB1, stronger effect = lower value 0.974 | S. cerevisiae deletion strains, locus YKR001C, strain vps1, stronger effect = lower value 0.972 | S. cerevisiae deletion strains, locus YLR058C, strain SHM2, stronger effect = lower value 0.981 | S. cerevisiae deletion strains, locus YLR102C, strain apc9, stronger effect = lower value 0.988 | S. cerevisiae deletion strains, locus YLR113W, strain HOG1, stronger effect = lower value 0.963 | S. cerevisiae deletion strains, locus YLR262C, strain YPT6, stronger effect = lower value 1.34 | S. cerevisiae deletion strains, locus YLR268W, strain sec22, stronger effect = lower value 0.933 | S. cerevisiae deletion strains, locus YLR330W, strain CHS5, stronger effect = lower value 0.988 | S. cerevisiae deletion strains, locus YLR342W, strain FKS1 (second series), stronger effect = lower value 0.981 | S. cerevisiae deletion strains, locus YLR371W, strain rom2, stronger effect = lower value 0.969 | S. cerevisiae deletion strains, locus YLR384C, strain iki3, stronger effect = lower value 0.957 | S. cerevisiae deletion strains, locus YLR418C, strain cdc73, stronger effect = lower value 0.993 | S. cerevisiae deletion strains, locus YML016C, strain PPZ1, stronger effect = lower value 0.992 | S. cerevisiae deletion strains, locus YML032C, strain rad52, stronger effect = lower value 0.948 | S. cerevisiae deletion strains, locus YML124C, strain tub3, stronger effect = lower value 0.991 | S. cerevisiae deletion strains, locus YMR078C, strain ctf18, stronger effect = lower value 0.966 | S. cerevisiae deletion strains, locus YMR223W, strain ubp8, stronger effect = lower value 0.988 | S. cerevisiae deletion strains, locus YMR263W, strain SAP30, stronger effect = lower value 0.968 | S. cerevisiae deletion strains, locus YMR307W, strain GAS1, stronger effect = lower value 1.28 and 0.996 | S. cerevisiae deletion strains, locus YNL067W, strain RPL9B, stronger effect = lower value 0.964 | S. cerevisiae deletion strains, locus YNL128W, strain TEP1, stronger effect = lower value 0.969 | S. cerevisiae deletion strains, locus YNL183C, strain NPR1, stronger effect = lower value 0.927 | S. cerevisiae deletion strains, locus YNL197C, strain WHI3, stronger effect = lower value 1.08 | S. cerevisiae deletion strains, locus YNL233W, strain BNI4, stronger effect = lower value 0.981 | S. cerevisiae deletion strains, locus YNL250W, strain rad50, stronger effect = lower value 0.992 | S. cerevisiae deletion strains, locus YNL271C, strain bni1, stronger effect = lower value 0.984 | S. cerevisiae deletion strains, locus YNL298W, strain CLA4, stronger effect = lower value 0.99 | S. cerevisiae deletion strains, locus YNL307C, strain MCK1, stronger effect = lower value 0.992 | S. cerevisiae deletion strains, locus YNL322C, strain KRE1, stronger effect = lower value 0.989 and 0.962 | S. cerevisiae deletion strains, locus YNR052C, strain pop2, stronger effect = lower value 0.933 | S. cerevisiae deletion strains, locus YOL006C, strain TOP1, stronger effect = lower value 0.81 | S. cerevisiae deletion strains, locus YOL012C, strain htz1 1.09 | S. cerevisiae deletion strains, locus YOL147C, strain pex11, stronger effect = lower value 0.984 | S. cerevisiae deletion strains, locus YOR061W, strain CKA2, stronger effect = lower value 0.982 | S. cerevisiae deletion strains, locus YOR069W, strain VPS5, stronger effect = lower value 0.995 | S. cerevisiae deletion strains, locus YOR083W, strain WHI5 (second series), stronger effect = lower value 1.05 | S. cerevisiae deletion strains, locus YOR136W, strain idh2, stronger effect = lower value 0.989 | S. cerevisiae deletion strains, locus YOR144C, strain elg1, stronger effect = lower value 0.982 | S. cerevisiae deletion strains, locus YOR184W, strain ser1, stronger effect = lower value 1.03 | S. cerevisiae deletion strains, locus YOR231W, strain MKK1, stronger effect = lower value 1 | S. cerevisiae deletion strains, locus YOR316C, strain cot1, stronger effect = lower value 0.967 | S. cerevisiae deletion strains, locus YPL055C, strain LGE1, stronger effect = lower value 0.96 | S. cerevisiae deletion strains, locus YPL241C, strain CIN2, stronger effect = lower value 0.981 | S. cerevisiae deletion strains, locus YPL256C, strain CLN2, stronger effect = lower value 0.97 | S. cerevisiae deletion strains, locus YPR119W, strain clb2, stronger effect = lower value 0.979 | S. cerevisiae deletion strains, locus YPR141C, strain kar3, stronger effect = lower value 0.999 | S. cerevisiae deletion strains, locus YPR163C, strain tif3, stronger effect = lower value 0.959 | S. cerevisiae deletion strains, locus YPR167C, strain met16, stronger effect = lower value 0.964 | S. cerevisiae deletion strains, strain wtn01, stronger effect = lower value 0.957 | S. cerevisiae strains, strain wild type, stronger effect = lower value 0.984
active: S. cerevisiae deletion strains, locus YKL160W, strain elf1, stronger effect = lower value 0.168 | S. cerevisiae deletion strains, locus YKR026C, strain gcn3, stronger effect = lower value 0.412 | S. cerevisiae deletion strains, locus YKR091W, strain srl3, stronger effect = lower value 0.444 | S. cerevisiae deletion strains, locus YLL001W, strain dnm1, stronger effect = lower value 0.293 | S. cerevisiae deletion strains, locus YLL026W, stronger effect = lower value 0.257 | S. cerevisiae deletion strains, locus YLL041C, strain sdh2, stronger effect = lower value 0.41 | S. cerevisiae deletion strains, locus YLR027C, strain aat2, stronger effect = lower value 0.306 | S. cerevisiae deletion strains, locus YLR039C, strain RIC1, stronger effect = lower value 1.36 [resistant] | S. cerevisiae deletion strains, locus YLR221C, strain rsa3, stronger effect = lower value 0.18 | S. cerevisiae deletion strains, locus YLR258W, strain gsy2, stronger effect = lower value 0.32 | S. cerevisiae deletion strains, locus YLR262C, strain YPT6 (second series), stronger effect = lower value 0.749 | S. cerevisiae deletion strains, locus YLR320W, strain mms22, stronger effect = lower value 0.137 | S. cerevisiae deletion strains, locus YLR342W, strain FKS1, stronger effect = lower value 0.25 | S. cerevisiae deletion strains, locus YLR357W, strain rsc2, stronger effect = lower value 0.544 | S. cerevisiae deletion strains, locus YLR370C, strain arc18, stronger effect = lower value 0.226 | S. cerevisiae deletion strains, locus YML120C, strain ndi1, stronger effect = lower value 0.24 | S. cerevisiae deletion strains, locus YMR058W, strain fet3, stronger effect = lower value 0.266 | S. cerevisiae deletion strains, locus YMR125W, strain sto1, stronger effect = lower value 0.17 | S. cerevisiae deletion strains, locus YMR129W, stronger effect = lower value 0.222 | S. cerevisiae deletion strains, locus YMR205C, strain PFK2, stronger effect = lower value 0.332 | S. cerevisiae deletion strains, locus YMR231W, strain pep5, stronger effect = lower value 0.794 | S. cerevisiae deletion strains, locus YNL071W, strain lat1, stronger effect = lower value 0.119 | S. cerevisiae deletion strains, locus YNL209W, strain ssb2, stronger effect = lower value 0.573 | S. cerevisiae deletion strains, locus YNL248C, strain rpa49, stronger effect = lower value 0.227 | S. cerevisiae deletion strains, locus YNL322C, strain KRE1 (second series), stronger effect = lower value 0.244 | S. cerevisiae deletion strains, locus YNR049C, strain mso1, stronger effect = lower value 0.334 | S. cerevisiae deletion strains, locus YOR001W, strain rrp6, stronger effect = lower value 0.314 | S. cerevisiae deletion strains, locus YOR070C, strain gyp1, stronger effect = lower value 0.126 | S. cerevisiae deletion strains, locus YOR080W, strain dia2, stronger effect = lower value 0.423 | S. cerevisiae deletion strains, locus YOR083W, strain WHI5, stronger effect = lower value 0.36 | S. cerevisiae deletion strains, locus YOR106W, strain vam3, stronger effect = lower value 0.33 | S. cerevisiae deletion strains, locus YOR265W, strain rbl2, stronger effect = lower value 0.251 | S. cerevisiae deletion strains, locus YOR270C, strain vph1, stronger effect = lower value 0.156 | S. cerevisiae deletion strains, locus YOR290C, strain snf2, stronger effect = lower value 0.245 | S. cerevisiae deletion strains, locus YPL051W, strain arl3, stronger effect = lower value 0.474 | S. cerevisiae deletion strains, locus YPL078C, strain atp4, stronger effect = lower value 0.316 | S. cerevisiae deletion strains, locus YPL106C, strain sse1, stronger effect = lower value 0.223 | S. cerevisiae deletion strains, locus YPL240C, strain hsp82, stronger effect = lower value 0.338
